Results from PubChem BioAssay.
Active and inactive are the calls of the source.

Tests used:
Albumin (Bos taurus) = Albumin (Bos taurus) (UniProt P02769); experiment: compounds binding labelled BSA control protein – biochemical, small-molecule microarray, Alexa647 label, 635/667 nm fluorescence, artefact control for SMM control protein annotation, profiling panel (AID 1118); conditions: BSA-A647 binding, fluorescence 635 nm, higher = more signal;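 note: score merges 667 nm emission intensity and signal-to-noise per printed compound spot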
Chain of Albumin (Bos taurus) (P02769 whole entry, looked up): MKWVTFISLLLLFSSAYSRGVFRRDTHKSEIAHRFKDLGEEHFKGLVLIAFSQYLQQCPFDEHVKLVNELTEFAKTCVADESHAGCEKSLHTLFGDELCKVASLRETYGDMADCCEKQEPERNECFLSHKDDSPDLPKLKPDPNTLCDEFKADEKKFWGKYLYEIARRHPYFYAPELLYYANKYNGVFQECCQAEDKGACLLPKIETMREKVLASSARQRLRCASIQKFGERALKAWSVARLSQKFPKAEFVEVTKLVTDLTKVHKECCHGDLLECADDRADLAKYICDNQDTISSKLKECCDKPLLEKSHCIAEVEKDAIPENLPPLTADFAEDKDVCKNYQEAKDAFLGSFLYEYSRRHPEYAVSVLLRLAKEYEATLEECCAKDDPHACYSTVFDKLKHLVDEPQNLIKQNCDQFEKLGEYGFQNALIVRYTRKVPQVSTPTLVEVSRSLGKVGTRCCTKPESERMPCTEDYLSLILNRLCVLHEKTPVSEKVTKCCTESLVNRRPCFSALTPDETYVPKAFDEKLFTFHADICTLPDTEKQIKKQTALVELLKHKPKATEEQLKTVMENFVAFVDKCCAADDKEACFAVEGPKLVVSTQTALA

[1] = probe aXIP binding to arrayed compounds – biochemical, NeuroSMM set, 635/667 nm fluorescence, primary screen (AID 1119); conditions: small-molecule microarray, higher = more signal, called active from +8 up or from −8 down;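 note: probe is the protein aXip251-270 applied at 1 µg/mL to compound-printed slides; binding of probe to printed compounds measured as 667 nm fluorescence plus signal to noise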
[2] = probe aNOTCH3 binding on compound microarray – biochemical, small-molecule microarray, 635/667 nm fluorescence, primary screen (AID 1120); conditions: higher = more signal;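 note: probe is a biotin-tagged antibody raised against NOTCH3 rather than NOTCH3 protein; score merges spot fluorescence near 667 nm with spot signal to noise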
[3] = probe aNOTCH2 binding on compound microarray – biochemical, small-molecule microarray, 635/667 nm fluorescence, primary screen (AID 1121); conditions: higher = more signal;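 note: score merges feature fluorescence read at 667 nm with its signal to noise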
[4] = target: Carbonic anhydrase 2 (Homo sapiens) (UniProt P00918); experiment: compounds binding carbonic anhydrase 2 – biochemical, small-molecule microarray, Alexa647-labelled CAII, profiling panel (AID 1122); conditions: CAII-A647 binding fluorescence, higher = more signal
[5] = COS7 lysate on small-molecule microarray, probe aHis, 635 nm (AID 1123); conditions: COS7 cell lysate, fluorescence, higher = more signal;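 note: z-score combines 667nm fluorescence intensity with signal-to-noise per printed compound spot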
[6] = probe aLAP1 signal on lysate-treated microarray – cell lysate, small-molecule microarray, COS7 lysate, primary screen (AID 1124); conditions: probe aLAP1, fluorescence, higher = more signal;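 note: lysate comes from COS7 cells expressing LAP1 and is applied at 0.3 µg/mL; score merges spot fluorescence near 667 nm with signal-to-noise over triplicate slides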
Sam68 (KHDRBS1) = experiment: compounds binding KHDRBS1 protein – biochemical, small-molecule microarray, 635 nm fluorescence, primary screen (AID 1125); conditions: higher = more signal;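 note: score merges 667 nm channel intensity with signal to noise over triplicate slides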
[7] = system: Chordin-like protein 2 (CHRDL2); experiment: compounds binding chordin-like 2 – biochemical, small-molecule microarray, 635 nm fluorescence, primary screen (AID 1126); conditions: fluorescence 635 nm, higher = more signal;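 note: printed compound slides probed with Chrdl2 protein at 4 µg/mL for 1 h at 4 C; score merges 667 nm emission intensity with signal to noise over three replicate slides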
[8] = target: Concanavalin-A (Canavalia ensiformis) (UniProt P02866); experiment: compounds binding concanavalin A lectin – biochemical, small-molecule microarray, Alexa647 label, 635 nm, artefact control for SMM control protein annotation, primary screen (AID 1127); conditions: ConA-A647 binding fluorescence, higher = more signal;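 note: z combines 667 nm emission intensity with signal-to-noise across three replicate slides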
Chain of Concanavalin-A (Canavalia ensiformis) (P02866 whole entry, looked up): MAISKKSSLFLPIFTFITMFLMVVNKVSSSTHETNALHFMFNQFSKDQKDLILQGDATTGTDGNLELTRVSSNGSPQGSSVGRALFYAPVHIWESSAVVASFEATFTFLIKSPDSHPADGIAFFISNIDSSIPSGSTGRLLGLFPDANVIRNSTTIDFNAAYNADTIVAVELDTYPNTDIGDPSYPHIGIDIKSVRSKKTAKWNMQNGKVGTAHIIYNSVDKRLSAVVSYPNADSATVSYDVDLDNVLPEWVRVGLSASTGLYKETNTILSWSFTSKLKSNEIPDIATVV

[9] = compounds binding Alexa647 anti-His antibody – biochemical, small-molecule microarray, 635 nm fluorescence, artefact control for SMM control protein annotation, primary screen (AID 1128); conditions: higher = more signal;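 note: score merges feature fluorescence with signal-to-noise for each printed compound spot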
[10] = system: Human papillomavirus type 1a E7 protein (residues 1-88); experiment: HPV1a E7 small-molecule binders, primary screen, biochemical, small-molecule microarray, residues 1-88, 635 nm (AID 1129); conditions: small-molecule microarray binding, fluorescence 635 nm; higher = more signal
[11] = target: Focal adhesion kinase 1 (Homo sapiens) (UniProt Q05397); experiment: PTK2 protein binding on printed compound slides – biochemical, small-molecule microarray, 635/667 nm fluorescence, BSA, DTT, primary screen (AID 1130); conditions: 635 nm fluorescence, higher = more signal;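 note: composite of spot emission at 667 nm and signal to noise over triplicate slides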
Chain of Focal adhesion kinase 1 (Homo sapiens) (Q05397 whole entry, looked up): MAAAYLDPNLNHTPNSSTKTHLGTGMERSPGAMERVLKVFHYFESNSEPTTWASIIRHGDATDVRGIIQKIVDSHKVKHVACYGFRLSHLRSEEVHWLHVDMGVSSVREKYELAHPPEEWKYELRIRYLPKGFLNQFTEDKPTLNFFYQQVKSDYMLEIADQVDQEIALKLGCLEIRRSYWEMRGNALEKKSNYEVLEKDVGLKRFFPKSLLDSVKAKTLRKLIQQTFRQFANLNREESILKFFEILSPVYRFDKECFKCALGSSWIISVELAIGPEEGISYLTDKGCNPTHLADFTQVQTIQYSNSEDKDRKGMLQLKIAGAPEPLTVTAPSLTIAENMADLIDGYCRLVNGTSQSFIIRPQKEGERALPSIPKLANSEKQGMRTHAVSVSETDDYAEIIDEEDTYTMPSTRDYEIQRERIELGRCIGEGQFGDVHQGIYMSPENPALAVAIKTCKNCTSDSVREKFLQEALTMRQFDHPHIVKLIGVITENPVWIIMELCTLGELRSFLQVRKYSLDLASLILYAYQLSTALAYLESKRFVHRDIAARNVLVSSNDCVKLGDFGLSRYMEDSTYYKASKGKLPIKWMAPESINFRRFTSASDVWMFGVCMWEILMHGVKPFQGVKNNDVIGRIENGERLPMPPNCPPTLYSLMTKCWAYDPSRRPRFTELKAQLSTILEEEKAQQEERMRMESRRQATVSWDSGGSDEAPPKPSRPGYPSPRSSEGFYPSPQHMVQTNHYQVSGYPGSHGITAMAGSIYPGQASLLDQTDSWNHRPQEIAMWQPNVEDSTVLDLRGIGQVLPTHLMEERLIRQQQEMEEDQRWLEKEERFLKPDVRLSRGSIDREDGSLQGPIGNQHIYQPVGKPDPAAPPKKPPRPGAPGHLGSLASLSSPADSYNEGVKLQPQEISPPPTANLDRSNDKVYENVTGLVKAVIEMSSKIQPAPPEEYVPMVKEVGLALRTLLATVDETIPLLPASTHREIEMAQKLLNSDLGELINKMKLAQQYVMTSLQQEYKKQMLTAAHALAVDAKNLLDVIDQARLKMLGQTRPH

[12] = system: Fibrinogen (Alexa647-labelled); experiment: Alexa647-fibrinogen binding to printed small molecules – biochemical, small-molecule microarray, 635/667 nm fluorescence, artefact control for SMM control-protein annotation, profiling panel (AID 1131); conditions: fibrinogen-A647 binding fluorescence, higher = more signal;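 note: z-score merges 667 nm fluorescence with per-spot signal-to-noise over triplicate slides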
[13] = target: Follistatin (Homo sapiens) (UniProt P19883); experiment: FST protein binding to printed compounds – biochemical, small-molecule microarray, 635/667 nm fluorescence, primary screen (AID 1132); conditions: 635 nm fluorescence, higher = more signal
Chain of Follistatin (Homo sapiens) (P19883 whole entry, looked up): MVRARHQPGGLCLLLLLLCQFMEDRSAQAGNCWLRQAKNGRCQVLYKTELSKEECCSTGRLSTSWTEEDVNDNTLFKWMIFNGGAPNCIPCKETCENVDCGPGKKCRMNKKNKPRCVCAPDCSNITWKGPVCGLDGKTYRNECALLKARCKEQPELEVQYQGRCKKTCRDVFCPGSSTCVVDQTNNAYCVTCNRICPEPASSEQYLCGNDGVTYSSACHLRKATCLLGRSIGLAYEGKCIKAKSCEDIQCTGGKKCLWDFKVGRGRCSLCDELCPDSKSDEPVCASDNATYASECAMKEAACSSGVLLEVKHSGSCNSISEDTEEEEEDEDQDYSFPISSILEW

[14] = target: Fibroblast growth factor 2 (Homo sapiens) (UniProt P09038); experiment: basic fibroblast growth factor binding to printed compounds – biochemical, small-molecule microarray, 635/667 nm fluorescence, primary screen (AID 1133); conditions: FGF2, fluorescence 635/667, higher = more signal
Chain of Fibroblast growth factor 2 (Homo sapiens) (P09038 whole entry, looked up): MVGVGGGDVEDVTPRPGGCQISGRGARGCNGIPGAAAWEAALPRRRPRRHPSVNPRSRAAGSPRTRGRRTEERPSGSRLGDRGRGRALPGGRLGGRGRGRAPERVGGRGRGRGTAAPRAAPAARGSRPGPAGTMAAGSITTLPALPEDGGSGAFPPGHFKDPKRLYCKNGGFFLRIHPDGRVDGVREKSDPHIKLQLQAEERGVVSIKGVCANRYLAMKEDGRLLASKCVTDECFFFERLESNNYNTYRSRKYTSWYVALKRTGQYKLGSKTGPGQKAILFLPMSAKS

[15] = JC-1 mitochondrial potential readout, lung cancer cells – cell-based, A549, JC-1 fluorescence, basal, 24 h, 100 nL, profiling panel (AID 1138); conditions: higher = more signal;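 note: A549 lung adenocarcinoma cells under basal conditions with no added stimulus; test concentration not given here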
Lefty1 = Lefty1 protein binding to printed compounds – biochemical, small-molecule microarray, 635/667 nm fluorescence, primary screen (AID 1139); conditions: fluorescence 635/667, higher = more signal
[16] = system: wheat germ agglutinin (Triticum aestivum), Alexa647-labelled; experiment: Alexa647-WGA lectin binding to printed small molecules – biochemical, small-molecule microarray, 635/667 nm fluorescence, artefact control for SMM control-protein annotation, profiling panel (AID 1140); conditions: WGA-A647 binding, 635 nm fluorescence, higher = more signal;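 note: score merges 667 nm feature emission with signal to noise over triplicate slides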
[17] = target: Luciferin 4-monooxygenase (Photinus pyralis) (UniProt P08659); experiment: inhibition of purified Photinus pyralis luciferase – biochemical, luminescence, purified enzyme, 2006 set, primary screen (AID 1141); conditions: purified firefly luciferase, SteadyGlo luminescence, 30 min; higher = more signal, called active from +8 up or from −8 down;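 note: cell-free assay with purified firefly luciferase at 100 ng per well in PBS; test concentration not given here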
Chain of Luciferin 4-monooxygenase (Photinus pyralis) (P08659 whole entry, looked up): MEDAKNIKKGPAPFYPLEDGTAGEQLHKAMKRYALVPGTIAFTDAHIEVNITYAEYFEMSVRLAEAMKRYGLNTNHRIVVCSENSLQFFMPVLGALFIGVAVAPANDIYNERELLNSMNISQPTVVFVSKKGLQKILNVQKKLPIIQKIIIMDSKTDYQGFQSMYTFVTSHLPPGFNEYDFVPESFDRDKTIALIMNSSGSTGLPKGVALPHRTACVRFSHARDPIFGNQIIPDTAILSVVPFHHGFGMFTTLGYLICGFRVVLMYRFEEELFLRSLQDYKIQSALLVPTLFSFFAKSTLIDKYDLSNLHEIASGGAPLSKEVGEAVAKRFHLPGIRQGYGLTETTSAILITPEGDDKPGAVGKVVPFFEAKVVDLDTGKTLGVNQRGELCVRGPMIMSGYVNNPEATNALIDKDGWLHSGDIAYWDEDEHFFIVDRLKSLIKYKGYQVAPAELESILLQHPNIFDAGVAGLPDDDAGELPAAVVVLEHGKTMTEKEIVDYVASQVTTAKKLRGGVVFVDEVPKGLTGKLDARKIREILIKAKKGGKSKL

Compound: COc1ccc(C(=O)Nc2cccc(CN3C(=O)[C@@]4(O[C@@H](CCO)[C@H]([Si](C)(C)c5ccc(OC)cc5)[C@H]4C)c4ccccc43)c2)cc1
- composite z-score (Albumin (Bos taurus)): 0.558
- composite Z-score [1]: -0.0927 (inactive)
- composite z-score [2]: -0.0343
- composite z-score [3]: -0.14
- composite z-score [4]: 0.211
- composite z-score [5]: 0.421
- composite z-score [6]: 0.0002
- composite z-score (Sam68 (KHDRBS1)): 1.18
- composite z-score [7]: -0.143
- composite z-score [8]: 1.01
- composite z-score [9]: 0.338
- composite z-score [10]: 1.07
- composite z-score [11]: -0.177
- composite z-score [12]: 0.795
- composite z-score [13]: 1
- composite z-score [14]: -0.169
- z-score [15]: -1.29
- composite z-score (Lefty1): 0.143
- composite z-score [16]: 0.327
- z-score [17]: -1.96 (inactive)

Compound: COC(=O)C1=CC(c2ccc(CO)cc2)=CC(c2cccs2)N(C)C=C1C(=O)OC (stereo not given)
- composite z-score (Albumin (Bos taurus)): 0.208
- composite Z-score [1]: 0.875 (inactive)
- composite z-score [2]: -0.0023
- composite z-score [3]: -0.14
- composite z-score [4]: 0.589
- composite z-score [5]: 2
- composite z-score [6]: 0.387
- composite z-score (Sam68 (KHDRBS1)): 0.494
- composite z-score [7]: -1.14
- composite z-score [8]: 0.494
- composite z-score [9]: 1.48
- composite z-score [10]: -0.351
- composite z-score [11]: 1.18
- composite z-score [12]: -0.141
- composite z-score [13]: 0.23
- composite z-score [14]: -0.485
- z-score [15]: 1.08
- composite z-score (Lefty1): -0.116
- composite z-score [16]: 0.84
- z-score [17]: -0.822 (inactive)

Compound: C=CCNC(=O)[C@@H]1[C@H]2C(=O)O[C@H](c3ccccc3)[C@H](c3ccccc3)N2[C@H](c2ccc(O)cc2)[C@@]12C(=O)N(C(=O)OCCOC)c1ccc(C#Cc3ccc(OC)cc3)cc12
- composite z-score (Albumin (Bos taurus)): -0.0706
- composite Z-score [1]: 0.574 (inactive)
- composite z-score [2]: 0.13
- composite z-score [3]: 0.0406
- composite z-score [4]: 0.484
- composite z-score [5]: 1.46
- composite z-score [6]: 0.478
- composite z-score (Sam68 (KHDRBS1)): 1.32
- composite z-score [7]: 0.455
- composite z-score [8]: 1.12
- composite z-score [9]: 0.539
- composite z-score [10]: 1.13
- composite z-score [11]: 1.68
- composite z-score [12]: 0.8
- composite z-score [13]: 0.949
- composite z-score [14]: 0.915
- z-score [15]: -0.0671
- composite z-score (Lefty1): 0.544
- composite z-score [16]: 1.06
- z-score [17]: -1.23 (inactive)

Compound: COC(=O)c1c2oc(c1C(=O)OC)C(=O)N[C@@H](C(C)C)Cn1nncc1C1(CCCCC1)NC(=O)N[C@H](CO)CC2
- composite z-score (Albumin (Bos taurus)): 0.543
- composite Z-score [1]: 0.559 (inactive)
- composite z-score [2]: -0.126
- composite z-score [3]: -0.131
- composite z-score [4]: 0.86
- composite z-score [5]: 0.942
- composite z-score [6]: -0.162
- composite z-score (Sam68 (KHDRBS1)): -0.0929
- composite z-score [7]: -0.573
- composite z-score [8]: 0.77
- composite z-score [9]: -0.614
- composite z-score [10]: -0.622
- composite z-score [11]: 0.195
- composite z-score [12]: -1.26
- composite z-score [13]: -0.238
- composite z-score [14]: 0.0484
- z-score [15]: 2.33
- composite z-score (Lefty1): 0.0278
- composite z-score [16]: -0.719
- z-score [17]: -1.25 (inactive)

Compound: COCCOC(=O)N1C(=O)[C@@]2(c3cc(C#CCNC(N)=O)ccc31)[C@H](c1ccccc1OCCO)N1[C@H](c3ccccc3)[C@H](c3ccccc3)OC(=O)[C@H]1[C@@H]2C(=O)Nc1nc2ccccc2s1
- composite z-score (Albumin (Bos taurus)): 0.598
- composite Z-score [1]: 0.564 (inactive)
- composite z-score [2]: -0.0391
- composite z-score [3]: -0.0817
- composite z-score [4]: 0.439
- composite z-score [5]: 0.862
- composite z-score [6]: 0.292
- composite z-score (Sam68 (KHDRBS1)): 1.12
- composite z-score [7]: 0.0611
- composite z-score [8]: 1.03
- composite z-score [9]: 0.3
- composite z-score [10]: 0.965
- composite z-score [11]: 0.374
- composite z-score [12]: 0.283
- composite z-score [13]: 1.17
- composite z-score [14]: 0.271
- z-score [15]: -2.07
- composite z-score (Lefty1): 0.591
- composite z-score [16]: 1.04
- z-score [17]: -1.87 (inactive)

Compound: O=C1O[C@H](c2ccccc2)[C@H](c2ccccc2)N2[C@H]1[C@@H](C(=O)NC[C@H](O)c1ccccc1)[C@]1(C(=O)Nc3ccc(C#CC4(O)CCCCCC4)cc31)[C@H]2c1ccc(O)cc1
- composite z-score (Albumin (Bos taurus)): 0.647
- composite Z-score [1]: 0.601 (inactive)
- composite z-score [2]: 0.246
- composite z-score [3]: -0.0404
- composite z-score [4]: 0.359
- composite z-score [5]: 0.892
- composite z-score [6]: 1.07
- composite z-score (Sam68 (KHDRBS1)): 1.33
- composite z-score [7]: 0.233
- composite z-score [8]: 1.12
- composite z-score [9]: 1.23
- composite z-score [10]: 0.843
- composite z-score [11]: 0.333
- composite z-score [12]: 0.574
- composite z-score [13]: 1.31
- composite z-score [14]: 1.01
- z-score [15]: -0.105
- composite z-score (Lefty1): 0.873
- composite z-score [16]: 0.588
- z-score [17]: -1.56 (inactive)

Compound: O=C1N(CCS(=O)(=O)c2ccccc2)Cc2ccccc2[C@@H]2OC(c3ccc(OCCCO)cc3)=N[C@]12Cc1ccccc1
- composite z-score (Albumin (Bos taurus)): -0.0444
- composite Z-score [1]: 1.83 (inactive)
- composite z-score [2]: 0.165
- composite z-score [3]: 0.0042
- composite z-score [4]: 0.742
- composite z-score [5]: 2.84
- composite z-score [6]: 0.599
- composite z-score (Sam68 (KHDRBS1)): 1.29
- composite z-score [7]: 0.286
- composite z-score [8]: 1.13
- composite z-score [9]: 3.33
- composite z-score [10]: 1.27
- composite z-score [11]: 0.526
- composite z-score [12]: 0.988
- composite z-score [13]: 1.34
- composite z-score [14]: 1.68
- z-score [15]: -0.0106
- composite z-score (Lefty1): 1.1
- composite z-score [16]: 1.23
- z-score [17]: -2.12 (inactive)

Compound: CC(C)N1C(=O)c2ccccc2[C@@H](C(=O)NCc2ccccc2)[C@@H]1c1ccc(CO)cc1
- composite z-score (Albumin (Bos taurus)): -2.18
- composite Z-score [1]: 0.335 (inactive)
- composite z-score [2]: -0.27
- composite z-score [3]: -0.162
- composite z-score [4]: 0.741
- composite z-score [5]: 1.51
- composite z-score [6]: 0.409
- composite z-score (Sam68 (KHDRBS1)): 0.0504
- composite z-score [7]: -0.184
- composite z-score [8]: -1.07
- composite z-score [9]: -1.36
- composite z-score [10]: 0.369
- composite z-score [11]: 0.427
- composite z-score [12]: -1.22
- composite z-score [13]: 0.815
- composite z-score [14]: 0.82
- z-score [15]: 1.64
- composite z-score (Lefty1): -1.28
- composite z-score [16]: -1.51
- z-score [17]: -0.886 (inactive)
